Source: PubChem (National Center for Advancing Translational Sciences (NCATS))
A549 tox – counter-screen for Nrf2 inhibitors: cytotoxicity in A549 cells; A549 ARE-Fluc cells, CellTiter-Fluor viability, 18-24 h; Potency, µM (series often up to 46 µM), inactives show at the top dose activity change, negative = cytotoxicity, usual class: inhibitors; actives 0.16% (n = 390,000); also: % is scaled to controls: 0 for no effect and ±100 for the full control effect
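A549 ARE-Fluc cells in 5% FBS OPTI-MEM, 5000 cells/well, rested 2 h then exposed to compounds in concentration-response for 18-24 h at 37 °C. Viability by CellTiter-Fluor fluorescence (Ex 405/Em 525) after 30 min; luciferase luminescence (BugLite, 15 min, RT) read afterwards.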
TGFb SMAD3 inh – blocks TGF-b signaling; actives 1.2% (n = 410,000); HepG2 CAGA-GFP TGF-b/SMAD3 reporter, GFP fluorescence, 18 h; TGF-beta stimulated, 500 pg/mL final; Potency, µM (series often up to 46.1 µM), for the others: top-dose activity, negative = inhibition, actives largely listed as inhibitors; also: % is scaled to controls: 0 for no effect and ±100 for the full control effect; nearly all actives have a fitted effect of over 65% in size
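GFP signal (ex488/em500-530) from TGF-beta-stimulated HEPG2 CAGA-GFP cells, 500 pg/mL final, 18 h at 37 degrees C in DMEM plus 1% FBS, normalized to unstimulated and DMSO-stimulated controls.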
HepG2 tox – counter-screen for TGF-b inhibitors: cytotoxicity in HepG2 cells. actives 0.76% (n = 410,000). HepG2 CAGA-GFP viability, ATP luminescence, 18 h. Potency, µM (highest dose often 46.1 µM), for the others: at the highest dose activity change, negative = cytotoxicity, usual class: cytotoxic
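HepG2 CAGA-GFP cells (1000/well, DMEM with 1% FBS) received compound, then TGF-beta at 500 pg/mL final, and were incubated 18 hours at 37 degrees C. Viability was read by CellTiter-Glo luminescence. Media-only wells were set as complete cell-killing and DMSO as no toxicity.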
S2 tox – cell viability loss in ATXN counter-screen. AID 651635. actives 0.49% (n = 400,000). Potency, µM (doses to about 56.7 µM), most hits filed as cytotoxic. S2 cells (HEK-293 line with an ATXN2-luciferase reporter) viability, CellTiter-Fluor protease fluorescence, 24 h; also: nearly all actives have a fitted effect of over 40% in size
ATXN2 expr inh – inhibitors of ATXN2 expression | AID 1745845 | HEK-293 ATXN2-luciferase reporter, luminescence, 24 h | actives 0.72% (n = 360,000) | Potency, µM (titrated, usually from 57 µM), inactives show at the top dose activity change, negative = inhibition, usual class: inhibitors; also: % is scaled to controls: 0 for no effect and ±100 for the full control effect; nearly all actives have a fitted effect of over 55% in size
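qHTS (up to 57 uM final) was run with 24 h compound exposure of reporter cells at 37 °C. Each well was multiplexed: SteadyGlo luminescence measured ATXN2-luciferase expression after a fluorogenic Gly-Phe-AFC viability readout (25 uM final).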
Nrf2 inh – blocks Nrf2 signaling | A549 ARE-Fluc reporter, luciferase luminescence, 18-24 h | Potency, µM (titrated, usually from 46 µM), for the others: at the top dose activity change, negative = inhibition, hits mostly inhibitors | actives 2.1% (n = 360,000) | AID 504444; also: % is scaled to controls: 0 for no effect and ±100 for the full control effect; nearly all actives have a fitted effect of over 60% in size
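Nrf2 activity is the BugLite luminescence, read 15 min after reagent at room temperature, following CellTiter-Fluor cytotoxicity readout (30 min, 37C). Compound titrations were applied for 18-24 h to 5000 A549 ARE_Fluc cells/well in 5% FBS OPTI-MEM.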
* hit, by the source's call; i = inactive; u = inconclusive; x = not tested or not shown; [ ] = remark or other dose. This is a sample that favours compounds with a hit; in the whole collection about 3.8% have one here. Calls follow the shape of the dose curve; as a rule, active = well fitted curve in the direction sought with a large enough effect; inconclusive = small, poorly fitted or top-dose-only effect, or another doubt; inactive = no such curve, though single readings can be large; an effect the other way counts as inactive or inconclusive. Potency is read from the fitted curve at half-maximal effect.

SMILES	A549 tox	TGFb SMAD3 inh	HepG2 tox	S2 tox	ATXN2 expr inh	Nrf2 inh
CC(=O)Oc1cccc2c1C(=O)c1c(OC(C)=O)cc(C(=O)O)cc1C2=O	20.6µM*	3.8%	-17.5%	i	-19.4%	u
Cc1ccc(NS(=O)(=O)c2ccc(C(=O)N3CCCCCCC3)cc2)cc1	-6.6%	-20.6%	-4.4%	i	-10.8%	20.6µM*
Cc1c(C(=O)N2CCC(C)CC2)c(S(=O)(=O)N2CCN(c3ccc(Cl)cc3)CC2)c(C)n1C	2.3%	-14.1%	-2.2%	x	x	x
NS(=O)(=O)c1ccc(N/N=C/c2cn(-c3ccccc3)nc2-c2cccs2)cc1	-4.9%	10µM*	11.2µM*	i	1.4%	0.0%
Cc1ccc2nsnc2c1NC(=O)c1ccc(-c2cc(Cl)ccc2Cl)o1	9.2µM*	u	-55.6%	u	u	13µM*
CCOC(=O)N1CCN(C(=O)c2ccc(NS(=O)(=O)c3ccc(C)cc3)cc2)CC1	-6.7%	-4.1%	4.6%	i	-11.7%	u
Cc1oc(-c2ccc(Cl)cc2)nc1CS(=O)CC(=O)NCc1ccc(Cl)cc1 (stereo unspecified)	-7.8%	u	-5.8%	x	x	-22.8%
COc1ccc2c(c1)CC/C(=C/c1ccccn1)C2=O	3.9%	u	-38.6%	i	5.4%	-13.0%
O=C(CS(=O)CC(=O)NC12CC3CC(CC(C3)C1)C2)Nc1ccc(F)cc1 (stereo unspecified)	14.0%	17.1%	-12.1%	i	4.4%	7.6%
COc1ccc2nc(/C=N/NC(=O)[C@H](CCSC)NC(=O)OC(C)(C)C)ccc2c1	-1.5%	-2.5%	15.0%	u	-16.3%	-17.0%
Brc1ccc(-c2c[n+]3c(n2-c2ccccc2)SCC3)cc1	-4.9%	-0.7%	-2.3%	i	-35.7%	u
CC(C)[C@H](NC(N)=O)C(=O)Nc1cccc([N+](=O)[O-])c1	5.3%	0.631µM*	14.0%	i	11.3%	-7.0%
Cc1ccc(NC(=O)COC(=O)c2ccco2)cc1S(=O)(=O)N1CCCCC1	x	2.4%	2.6%	i	x	x
O=C(COc1ccccc1)Nc1cccc(-c2nc3cc4ccccc4cc3[nH]2)c1	u	u	10µM*	u	-20.1%	x
Cc1[nH]c2ccccc2c1/C=C/c1c[nH]c2ccccc12	x	u	-25.3%	x	x	x
COc1cc(C(=O)N2CCN(Cc3ccc4c(c3)OCO4)CC2)cc(OC)c1OC	-6.0%	-0.4%	-5.4%	i	-0.4%	5.1%
COc1ccc(Cc2noc(CN3CCN(c4ccc(Cl)cn4)CC3)n2)cc1OC	-12.4%	-24.8%	-21.9%	u	u	25.9µM*
c1ccc(-c2nc3ccccc3[nH]2)cc1	2.6%	-6.3%	-19.8%	i	44.7%	u
Cc1ccc(C(NC(=O)Nc2ccccn2)C(Cl)(Cl)Cl)cc1F (stereo unspecified)	-0.4%	-2.2%	2.5%	i	2.6%	-15.8%
Cc1cc(-c2ccc(C)c(S(=O)(=O)N3CCN(c4ccc(F)cc4)CC3)c2)on1	-5.9%	-7.9%	-3.2%	i	-25.5%	8.2µM*
CC(C)(C)CC(C)(C)NC(=O)CSCC(=O)Nc1ccc2ccccc2c1	u	u	-100.5%	i	2.2%	16.4µM*
CC(C)Cc1nc(N2CCN(C(=O)c3ccco3)CC2)c(C#N)c2c1CCCC2	u	u	-45.9%	u	u	u
COCCn1c(-c2ccc(OC(F)(F)C(F)C(F)(F)F)cc2)nc2c1c(=O)[nH]c(=O)n2CC(C)C (stereo unspecified)	-8.0%	u	-10.7%	i	-7.2%	18.4µM*
O=[N+]([O-])c1ccccc1-c1ccc(/C=N/n2cnnc2)o1	-5.5%	-17.8%	-3.4%	i	2.6%	3.2%
